Hit rate of the full screen: of about 53,000 sequences, about 3,700 (7%) were called active. The entries come from a sample that favours actives as a whole. Values without a mark were called inactive.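 The calls were made as follows: active = gene knockdowns whose robust z-score for IL-1 alpha signal is at least 2 or at most -2, so actives lie on both sides; inactive = the rest.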
Experiment: Components of the Cytosolic LPS Sensing Pathway: Gene Identification via Genome-wide siRNA Screen
Conditions: RAW264.7 macrophages, IL-1a HTRF, actives lie on both sides, screened at 100 nM (by protocol), cells primed 5 h with Pam3CSK4 first
Excerpt: Non-canonical inflammasome activation by cytosolic LPS is a critical component of the host response to Gram-negative bacterial infection, however we lack a comprehensive understanding of the cellular processes that control this pathway. Here we describe a genome-wide siRNA screen to identify genes regulating the mouse macrophage IL-1 alpha response to cytosolic LPS.
RAW264.7 cells were maintained in complete DMEM media, comprising DMEM with 4.5 g/L glucose, 10% FBS (Gemini Bio-Products, West Sacramento, CA), 2 mM Glutamine (Lonza) and 20 mM HEPES (Lonza), hereafter complete DMEM.
The RNAi screen was conducted in 384-well format using the Ambion Silencer Mouse Genome siRNA Library (#4391425), which consists of three unique, nonoverlapping, nonpooled siRNAs for each of 17,000 gene targets. siRNA reagents ([…]) were stamped into 384-well white flat-bottom microplates (Corning, 3570) using a Velocity11 VPrep liquid handling system (Agilent) integrated into a BioCel robotic platform (Agilent) in columns 1-22, leaving columns 23-24 empty for negative (Ambion, Negative control #1) and positive (mouse Casp4) controls, respectively. The median value of each plate's negative control column was used to normalize sample wells, and the positive control was used to assess transfection efficiency and assay performance.
Lipofectamine RNAiMAX Transfection Reagent ([…]; Invitrogen) was added in […] serum-free, antibiotic-free media to plate wells using a Thermo Scientific Matrix WellMate and Microplate Stacker. Plates were incubated for 45 min at room temperature to allow for the sufficient formation of siRNA-lipid complexes. Cells were seeded at a density of 1x10^4 cells per well in 20 microL media containing 20% (vol/vol) FBS without antibiotics. The final concentration of siRNA in each well was 100 nM. Cells were cultured for 48h at 37 degrees C in 5% CO2 before addition of […] of TLR ligand Pam3CSK4 for 5 hours. The medium was then removed, replaced with […] growth media and cell were transfected with […] of LipidA and TransIT-TKO (Mirus) for 24 hour. At the end of the LipidA treatment, […] of supernatant was transferred to a 384 Greiner Bio-one non-binding low volume plate and […] of IL-1a HTRF reagent (Cisbio, 62MIL1APEH) was added and incubated at room temperature overnight. The plates were read on an EnVision plate reader (PerkinElmer). Cell viability was measured by adding 20ul Cell Titer Glo to the original plate and running a luminescence read on the EnVision. The quantified IL-1a signal for each siRNA gene-targeted well was divided by the median of the negative control wells and multiplied by 100 to achieve a negative control normalized value for each well/siRNA. This normalized value was then used to generate a robust z-score by first taking the log of each value and then by subtracting the median and dividing by the […].

Sequence | z-score
GGCUCCUCAUUACCUCUACTT against Rrp7a | 0.233
GGAGCAUCUCAAACCUUCATT against Lancl3 | -3.8 (active)
GCUGAAAACUAGUCAGUCCTT against Epn3 | -1.07
GGAGAAAAACAUCAUUGAATT against Reck | -0.102
GGCGAUAAGGAACAGAAGUTT against Ppp3r1 | -0.199
GCAAUAUGUGACAAACUUCTT against Ptpn22 | 2.06 (active)
GCCUUGUAGACCAGUUCUATT against 9530085L02Rik | 2.15 (active)
CCAUGUUCAGAAGAGAAUATT against Igsf11 | -1.69
GCACUUAGUCCUACAUGACTT against Fut1 | -1.21
CGUAUUCCAUGGUUUCCUATT against Whrn | 0.111
GGCUUUGACAAUCUUUAAGTT against Ergic1 | -0.687
CGCCAAUUCAUCGUUGACUTT against Ccl3 | 0.773
CCGGGAAAGAACUCCUAAGTT against Wnt8b | 0.0331
CGCUCAUUUAGACAUAGAGTT against Ass1 | 0.686
GCCCUAUCUACCAUAACACTT against Dok3 | -2.11 (active)
GGCAUCUUCAUGUACUUGCTT against Olfr1445 | 1.5
GGUAUGAGUACAAAUACUGTT against Tek | 1.97
CCUGAAAUGCUAAGACUACTT against Gm5142 | 1.15
GGCUAAGGGUAACGUGCUGTT against Bri3 | -0.263
GGUUGGAAAUGACUAAUAATT against Slco6c1 | -1.01
GGGCUAAAGUUGAUAAUAATT against Psmc3 | -2.02 (active)
GUGAGAAGUUGUGUAGAGCTT against Fmc1 | 1.84
GGGACAUUUCCAUCCUUUUTT against Prdx6b | -1.28
GGACUUUUUCAAAGGUUUUTT against Eif4g3 | 2.37 (active)
GGGCAUCUCAGAUUUAGCUTT against Cct3 | -0.0572
GAGUAUCAUUUCCUGUUUUTT against Olfr389 | -0.395
GGACCUGGUAUCUCUAUAUTT against Rasgrp4 | -0.807
GCCCAAACUCAAGCAAGUCTT against Trpm3 | 2.37 (active)
GGAGAACAACAGUAAUUACTT against Reps2 | -1.28
GCCCUUGGAAUUUACCACUTT against Aldh8a1 | -0.546
